Source: PubChem BioAssay (EPA / NIEHS)
Inconclusive results are not listed. Activity calls are given as the source filed them. How the source made its calls, unless noted: active means hit-call score of the fitted dose curve at least 0.9, where 1 is the maximum; inactive means score below 0.9.

Experiments:
[1] = BSK_3C_Proliferation: Cell Proliferation Assessment in the BioMAP Diversity Plus: 3C Assay (AID 2283006); conditions: primary human endothelial cells (HUVEC);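 on AC50: potency may reflect either rise or fall in cell number versus DMSO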
How it was run: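 Read-out is total protein by SRB absorbance at 560 nm, taken as a proxy for relative cell number. Primary human umbilical vein endothelium cultured below confluence was dosed for 48 h, TCA-fixed and SRB-stained; curves were fitted bidirectionally versus DMSO.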

[2] = molecular target: human RAR-related Orphan Receptor beta (RORb), RORB (gene 6096) (UniProt Q92753); assay: ATG_RORb_TRANS: Attagene TRANS-FACTORIAL HepG2 Assay for human RAR-related Orphan Receptor beta (RORb) (AID 2283010; active means hit-call score of the fitted dose curve at least 0.9, where 1 is the maximum)
How it was run: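 Readout is reporter-gene mRNA induction, detected as fluorescence after RT-PCR and capillary electrophoresis, fitted for gain of signal against DMSO controls. Transiently transfected HepG2 liver cells carrying GAL4-UAS reporter constructs were treated for 24 hours.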

[3] = molecular target: Retinoic acid receptor RXR-alpha (Homo sapiens) (UniProt P19793); assay: ATG_RXRa_TRANS: Attagene TRANS-FACTORIAL HepG2 Assay for human Retinoid X Receptor alpha (RXRa) (AID 2283012; active means hit-call score of the fitted dose curve at least 0.9, where 1 is the maximum)
How it was run: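 Transient transfection of human HepG2 with multiple GAL4-UAS reporter constructs; 24 h compound exposure; total RNA isolated, reverse-transcribed, PCR-amplified, 6-FAM labelled, HpaI-cut, resolved by capillary electrophoresis. Positive-direction fit versus DMSO.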

[4] = molecular target: human Retinoid X Receptor beta (RXRb), RXRB (gene 6257) (UniProt P28702); assay: ATG_RXRb_TRANS: Attagene TRANS-FACTORIAL HepG2 Assay for human Retinoid X Receptor beta (RXRb) (AID 2283013; active means hit-call score of the fitted dose curve at least 0.9, where 1 is the maximum)
How it was run: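 Transfect HepG2 with GAL4-UAS multi-reporter constructs (chimeric NR-Gal4, TRANS format); dose compound 24 h; isolate RNA, RT-PCR, FAM primer extension, HpaI digest; quantify by capillary electrophoresis; positive direction vs DMSO.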

[5] = read-out: E-selectin (Homo sapiens) (UniProt P16581); assay: BSK_3C_Eselectin: BioMAP Diversity Plus: 3C Assay for Eselectin Biomarker Activity (AID 2283015); conditions: primary human endothelial cells (HUVEC); actives raise or lower the signal
How it was run: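 HUVEC, 3C stimulation; compound exposure 24 h; E-selectin by ELISA; gain- or loss-of-signal fitted bidirectionally vs DMSO baseline.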

[6] = read-out: Interleukin-1 alpha (IL1a), IL1A (gene 3552); assay: BSK_BE3C_IL1a: BioMAP Diversity Plus: BE3C Assay for Interleukin-1 alpha (IL1a) Biomarker Activity (AID 2283016); conditions: primary human bronchial epithelial cells; actives raise or lower the signal
How it was run: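 BE3C primary human bronchial epithelium; cpd 24 h; IL-1a by ELISA; bidirectional fit vs DMSO; parallel SRB (0.1% SRB, 10% TCA fix, 560 nm) for cytotoxicity.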

[7] = read-out: Monocyte Chemoattractant Protein-1 (MCP1), CCL2 (gene 6347); assay: BSK_3C_MCP1: BioMAP Diversity Plus: 3C Assay for Monocyte Chemoattractant Protein-1 (MCP1) Biomarker Activity (AID 2283017); conditions: primary human endothelial cells (HUVEC); actives raise or lower the signal
How it was run: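 HUVEC, 3C system; 24 h chemical exposure; MCP-1 by ELISA; bidirectional curve fit vs DMSO baseline.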

[8] = read-out: Monocyte Chemoattractant Protein-1 (MCP1), CCL2 (gene 6347); assay: BSK_4H_MCP1: BioMAP Diversity Plus: 4H Assay for Monocyte Chemoattractant Protein-1 (MCP1) Biomarker Activity (AID 2283018); conditions: primary human endothelial cells (HUVEC); actives raise or lower the signal
How it was run: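 ELISA read-out of MCP-1 from human vascular endothelial primary cells taken at 24 hours after compound exposure. Activity was fitted in both directions relative to DMSO, which served as negative control.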

[9] = read-out: Human Leukocyte Antigen - DR isotype (HLADR), HLA-DRA (gene 3122); assay: BSK_3C_HLADR: BioMAP Diversity Plus: 3C Assay for Human Leukocyte Antigen - DR isotype (HLADR) Biomarker Activity (AID 2283019); conditions: primary human endothelial cells (HUVEC); actives raise or lower the signal
How it was run: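 HUVEC, 3C stimulation, 24 h post-dose; HLA-DR by ELISA; bidirectional curve fit vs DMSO baseline; gain or loss of signal scored.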

[10] = read-out: Interleukin-8 (IL8), CXCL8 (gene 3576); assay: BSK_3C_IL8: BioMAP Diversity Plus: 3C Assay for Interleukin-8 (IL8) Biomarker Activity (AID 2283020); conditions: primary human endothelial cells (HUVEC); actives raise or lower the signal
How it was run: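 ELISA read-out of IL-8 from human umbilical vein endothelium, measured 24 h after chemical dosing. Activity is expressed relative to DMSO negative control, with both increases and decreases fitted.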

[11] = read-out: Monokine induced gamma interferon (MIG), CXCL9 (gene 4283); assay: BSK_3C_MIG: BioMAP Diversity Plus: 3C Assay for Monokine induced gamma interferon (MIG) Biomarker Activity (AID 2283021); conditions: primary human endothelial cells (HUVEC); actives raise or lower the signal
How it was run: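 Read-out is ELISA detection of MIG on human umbilical vein endothelial cells, taken 24 h after dosing. Gain or loss of signal was scored relative to DMSO controls using bidirectional curve fitting.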

[12] = BSK_3C_SRB: Viability Assessment in the BioMAP Diversity Plus: 3C Assay (AID 2283023); conditions: primary human endothelial cells (HUVEC);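 further: fitted both ways against DMSO so a hit may be signal rise or drop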
How it was run: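 HUVEC, 24 h post-dose; 10% TCA fix, 0.1% SRB stain, A560 nm. Bidirectional curve fit vs DMSO negative control.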

[13] = read-out: Matrix Metallopeptidase 1 (MMP1), MMP1 (gene 4312); assay: BSK_BE3C_MMP1: BioMAP Diversity Plus: BE3C Assay for Matrix Metallopeptidase 1 (MMP1) Biomarker Activity (AID 2283024); conditions: primary human bronchial epithelial cells; actives raise or lower the signal
How it was run: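 Human bronchial epithelial cells (BE3C system) exposed to compound for 24 h; MMP1 then quantified by ELISA. Activity was fitted in both directions relative to DMSO.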

[14] = molecular target: Peroxisome proliferator-activated receptor gamma (Homo sapiens) (UniProt P37231); assay: ATG_PPARg_TRANS: Attagene TRANS-FACTORIAL HepG2 Assay for human Peroxisome Proliferator-activated Receptor-gamma (PPARg) (AID 2283007; active means hit-call score of the fitted dose curve at least 0.9, where 1 is the maximum)
How it was run: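 Chimeric NR-Gal4 transactivation is measured in transiently transfected HepG2 cells by reporter mRNA induction at 24 h. Detection uses RT-PCR with fluorescent labelling and capillary electrophoresis; DMSO defines baseline.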

[15] = molecular target: Nuclear receptor subfamily 1 group I member 2 (Homo sapiens) (UniProt O75469); assay: ATG_PXR_TRANS: Attagene TRANS-FACTORIAL HepG2 Assay for human Pregnane X Receptor (PXR) (AID 2283008; active means hit-call score of the fitted dose curve at least 0.9, where 1 is the maximum)
How it was run: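 Measures mRNA induction of a GAL4-UAS-driven reporter in human HepG2 cells transiently expressing PXR fused to Gal4, following 24 h treatment. DMSO served as negative control and baseline.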

[16] = molecular target: human RAR-related Orphan Receptor gamma (RORg), RORC (gene 6097) (UniProt P51449); assay: ATG_RORg_TRANS: Attagene TRANS-FACTORIAL HepG2 Assay for human RAR-related Orphan Receptor gamma (RORg) (AID 2283011; active means hit-call score of the fitted dose curve at least 0.9, where 1 is the maximum)
How it was run: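 Transient MRTU transfection of HepG2 (TRANS format, exogenous NR-Gal4 chimera). 24 h dosing. Total RNA → oligo(dT) RT → PCR → 6-FAM labelling → HpaI cut → CE. Gain vs DMSO.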

[17] = molecular target: human Vitamin D Receptor (VDR), VDR (gene 7421) (UniProt P11473); assay: ATG_VDR_TRANS: Attagene TRANS-FACTORIAL HepG2 Assay for human Vitamin D Receptor (VDR) (AID 2283022; active means hit-call score of the fitted dose curve at least 0.9, where 1 is the maximum)
How it was run: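 RT-PCR/capillary electrophoresis read-out of reporter mRNA induction in transiently transfected HepG2; 24 h dosing; chimeric NR-Gal4 (TRANS format); gain-of-signal fit against DMSO baseline.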

[18] = molecular target: human Retinoic Acid Receptor gamma (RARg), RARG (gene 5916) (UniProt P13631); assay: ATG_RARg_TRANS: Attagene TRANS-FACTORIAL HepG2 Assay for human Retinoic Acid Receptor gamma (RARg) (AID 2283009; active means hit-call score of the fitted dose curve at least 0.9, where 1 is the maximum)
How it was run: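 Transient transfection of HepG2 with multi-reporter constructs, then 24 h chemical treatment. Total RNA isolated, reverse-transcribed, PCR-amplified, fluorescently labelled and resolved by capillary electrophoresis; activity scored as mRNA induction versus DMSO.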

[19] = molecular target: human Thyroid Receptor alpha (THRa1), THRA (gene 7067) (UniProt P10827); assay: ATG_THRa1_TRANS: Attagene TRANS-FACTORIAL HepG2 Assay for human Thyroid Receptor alpha (THRa1) (AID 2283014; active means hit-call score of the fitted dose curve at least 0.9, where 1 is the maximum)
How it was run: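 Transient HepG2 transfection, NR-Gal4 chimera driving GAL4-UAS reporters; 24 h compound exposure; total RNA, oligo(dT) RT, PCR, fluorescent primer extension, capillary electrophoresis. Upward direction vs DMSO control.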

Measured: AC50

Peroxisome proliferator-activated receptor gamma (Homo sapiens), sequence (P37231 whole entry, looked up, the tested form may be a part): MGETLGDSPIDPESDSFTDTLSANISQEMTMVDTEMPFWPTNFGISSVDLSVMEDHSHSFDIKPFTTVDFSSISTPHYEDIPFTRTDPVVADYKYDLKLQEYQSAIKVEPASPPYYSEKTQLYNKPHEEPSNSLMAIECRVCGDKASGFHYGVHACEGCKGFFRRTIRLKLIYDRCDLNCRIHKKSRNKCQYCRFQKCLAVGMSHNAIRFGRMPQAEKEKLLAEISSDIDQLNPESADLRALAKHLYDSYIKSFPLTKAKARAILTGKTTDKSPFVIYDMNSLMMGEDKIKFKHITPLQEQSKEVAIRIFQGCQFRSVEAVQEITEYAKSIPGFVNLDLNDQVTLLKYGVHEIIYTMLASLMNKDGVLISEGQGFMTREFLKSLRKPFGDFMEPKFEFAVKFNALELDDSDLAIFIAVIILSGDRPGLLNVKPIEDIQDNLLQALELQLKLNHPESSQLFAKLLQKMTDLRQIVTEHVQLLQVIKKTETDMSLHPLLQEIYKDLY
E-selectin (Homo sapiens), sequence (P16581 whole entry, looked up): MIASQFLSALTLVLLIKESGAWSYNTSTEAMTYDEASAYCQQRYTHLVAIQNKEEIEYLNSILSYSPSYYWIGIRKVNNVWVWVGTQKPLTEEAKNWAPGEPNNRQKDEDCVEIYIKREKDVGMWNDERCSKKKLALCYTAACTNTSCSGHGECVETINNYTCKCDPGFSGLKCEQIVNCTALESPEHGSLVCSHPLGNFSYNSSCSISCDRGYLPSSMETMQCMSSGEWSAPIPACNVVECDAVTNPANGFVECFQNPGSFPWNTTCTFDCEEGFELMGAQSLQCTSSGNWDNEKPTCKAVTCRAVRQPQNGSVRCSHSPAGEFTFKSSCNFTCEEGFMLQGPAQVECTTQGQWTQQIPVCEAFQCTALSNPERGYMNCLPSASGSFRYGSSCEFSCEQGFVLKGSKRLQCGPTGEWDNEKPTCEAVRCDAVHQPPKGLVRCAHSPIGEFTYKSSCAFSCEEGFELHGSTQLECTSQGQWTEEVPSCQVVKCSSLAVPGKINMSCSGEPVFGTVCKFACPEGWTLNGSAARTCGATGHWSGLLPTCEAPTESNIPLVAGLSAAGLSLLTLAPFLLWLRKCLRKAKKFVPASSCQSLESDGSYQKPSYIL
human RAR-related Orphan Receptor gamma (RORg), RORC (gene 6097), sequence (P51449 whole entry, looked up, the tested form may be a part): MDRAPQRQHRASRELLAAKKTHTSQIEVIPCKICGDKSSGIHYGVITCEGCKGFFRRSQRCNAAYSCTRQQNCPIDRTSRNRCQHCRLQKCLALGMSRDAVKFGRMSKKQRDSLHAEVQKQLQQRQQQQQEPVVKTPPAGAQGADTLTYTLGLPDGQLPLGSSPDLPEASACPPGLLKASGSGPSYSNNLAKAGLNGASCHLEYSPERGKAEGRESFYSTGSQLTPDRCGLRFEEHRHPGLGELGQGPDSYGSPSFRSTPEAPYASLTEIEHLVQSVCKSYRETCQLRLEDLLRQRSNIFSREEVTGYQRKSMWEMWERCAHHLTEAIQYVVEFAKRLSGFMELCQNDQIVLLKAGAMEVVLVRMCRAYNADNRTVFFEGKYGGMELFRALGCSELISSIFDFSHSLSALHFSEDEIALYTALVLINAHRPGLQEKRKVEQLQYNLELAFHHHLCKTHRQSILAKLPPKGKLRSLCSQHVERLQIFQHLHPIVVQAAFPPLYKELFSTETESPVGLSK
human RAR-related Orphan Receptor beta (RORb), RORB (gene 6096), sequence (Q92753 whole entry, looked up, the tested form may be a part): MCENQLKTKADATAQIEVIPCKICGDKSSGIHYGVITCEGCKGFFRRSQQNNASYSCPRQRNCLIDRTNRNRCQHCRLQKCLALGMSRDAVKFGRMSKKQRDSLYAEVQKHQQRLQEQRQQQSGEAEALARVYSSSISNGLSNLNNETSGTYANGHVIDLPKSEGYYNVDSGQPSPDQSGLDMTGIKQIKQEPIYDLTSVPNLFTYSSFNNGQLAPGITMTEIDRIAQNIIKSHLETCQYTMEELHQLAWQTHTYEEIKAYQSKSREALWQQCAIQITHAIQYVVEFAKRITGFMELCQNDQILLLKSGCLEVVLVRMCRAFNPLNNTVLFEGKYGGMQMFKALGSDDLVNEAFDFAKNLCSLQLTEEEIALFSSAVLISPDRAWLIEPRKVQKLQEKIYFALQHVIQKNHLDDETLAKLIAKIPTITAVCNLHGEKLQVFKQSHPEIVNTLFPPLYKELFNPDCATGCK
human Retinoid X Receptor beta (RXRb), RXRB (gene 6257), sequence (P28702 whole entry, looked up, the tested form may be a part): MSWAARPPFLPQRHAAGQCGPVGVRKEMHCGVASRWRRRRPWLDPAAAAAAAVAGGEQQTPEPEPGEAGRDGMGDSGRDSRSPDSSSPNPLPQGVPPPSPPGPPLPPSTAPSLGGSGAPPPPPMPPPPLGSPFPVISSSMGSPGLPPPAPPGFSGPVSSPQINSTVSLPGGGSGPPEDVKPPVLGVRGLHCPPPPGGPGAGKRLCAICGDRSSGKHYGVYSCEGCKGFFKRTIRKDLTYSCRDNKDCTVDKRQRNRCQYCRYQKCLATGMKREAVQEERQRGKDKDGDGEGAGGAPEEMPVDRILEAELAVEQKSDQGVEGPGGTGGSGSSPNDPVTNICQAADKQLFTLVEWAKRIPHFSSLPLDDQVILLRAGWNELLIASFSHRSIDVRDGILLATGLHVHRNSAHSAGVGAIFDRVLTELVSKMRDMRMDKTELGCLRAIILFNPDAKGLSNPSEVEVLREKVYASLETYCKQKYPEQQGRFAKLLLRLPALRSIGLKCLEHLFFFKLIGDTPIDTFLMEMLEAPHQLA
human Vitamin D Receptor (VDR), VDR (gene 7421), sequence (P11473 whole entry, looked up, the tested form may be a part): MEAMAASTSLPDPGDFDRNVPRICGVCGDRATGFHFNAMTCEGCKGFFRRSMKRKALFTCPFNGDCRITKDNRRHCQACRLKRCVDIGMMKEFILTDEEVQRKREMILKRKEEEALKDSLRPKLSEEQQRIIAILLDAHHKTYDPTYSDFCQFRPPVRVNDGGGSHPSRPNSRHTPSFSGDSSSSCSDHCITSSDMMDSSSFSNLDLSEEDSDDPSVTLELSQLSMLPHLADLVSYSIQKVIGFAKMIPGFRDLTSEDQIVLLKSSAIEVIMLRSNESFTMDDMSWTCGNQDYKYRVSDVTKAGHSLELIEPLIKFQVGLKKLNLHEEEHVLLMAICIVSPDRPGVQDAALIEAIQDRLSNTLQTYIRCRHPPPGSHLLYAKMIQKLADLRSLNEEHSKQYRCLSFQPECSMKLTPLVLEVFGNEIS
Nuclear receptor subfamily 1 group I member 2 (Homo sapiens), sequence (O75469 whole entry, looked up, the tested form may be a part): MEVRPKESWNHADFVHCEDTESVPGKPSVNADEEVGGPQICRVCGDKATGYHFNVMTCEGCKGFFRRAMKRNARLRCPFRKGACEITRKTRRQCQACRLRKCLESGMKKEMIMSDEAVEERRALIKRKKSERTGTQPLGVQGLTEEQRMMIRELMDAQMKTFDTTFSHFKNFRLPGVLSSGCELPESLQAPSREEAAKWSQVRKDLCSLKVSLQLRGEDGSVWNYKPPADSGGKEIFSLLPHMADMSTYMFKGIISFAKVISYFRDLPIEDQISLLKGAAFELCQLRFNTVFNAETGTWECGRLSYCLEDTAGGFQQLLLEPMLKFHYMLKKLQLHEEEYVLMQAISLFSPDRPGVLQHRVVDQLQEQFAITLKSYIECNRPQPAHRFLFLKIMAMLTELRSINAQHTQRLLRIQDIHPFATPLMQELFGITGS
human Retinoic Acid Receptor gamma (RARg), RARG (gene 5916), sequence (P13631 whole entry, looked up): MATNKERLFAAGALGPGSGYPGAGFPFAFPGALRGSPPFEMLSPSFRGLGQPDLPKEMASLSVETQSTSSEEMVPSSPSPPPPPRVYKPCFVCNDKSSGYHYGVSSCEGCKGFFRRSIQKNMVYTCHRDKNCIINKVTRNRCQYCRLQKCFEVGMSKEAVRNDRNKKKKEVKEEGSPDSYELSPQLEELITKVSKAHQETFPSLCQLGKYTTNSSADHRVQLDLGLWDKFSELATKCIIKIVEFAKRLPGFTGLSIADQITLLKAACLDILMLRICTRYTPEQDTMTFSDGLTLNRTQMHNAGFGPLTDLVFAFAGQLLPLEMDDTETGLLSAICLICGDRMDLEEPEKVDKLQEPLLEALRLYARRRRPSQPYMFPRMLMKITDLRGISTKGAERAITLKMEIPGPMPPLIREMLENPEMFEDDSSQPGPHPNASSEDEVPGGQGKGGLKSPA
human Thyroid Receptor alpha (THRa1), THRA (gene 7067), sequence (P10827 whole entry, looked up, the tested form may be a part): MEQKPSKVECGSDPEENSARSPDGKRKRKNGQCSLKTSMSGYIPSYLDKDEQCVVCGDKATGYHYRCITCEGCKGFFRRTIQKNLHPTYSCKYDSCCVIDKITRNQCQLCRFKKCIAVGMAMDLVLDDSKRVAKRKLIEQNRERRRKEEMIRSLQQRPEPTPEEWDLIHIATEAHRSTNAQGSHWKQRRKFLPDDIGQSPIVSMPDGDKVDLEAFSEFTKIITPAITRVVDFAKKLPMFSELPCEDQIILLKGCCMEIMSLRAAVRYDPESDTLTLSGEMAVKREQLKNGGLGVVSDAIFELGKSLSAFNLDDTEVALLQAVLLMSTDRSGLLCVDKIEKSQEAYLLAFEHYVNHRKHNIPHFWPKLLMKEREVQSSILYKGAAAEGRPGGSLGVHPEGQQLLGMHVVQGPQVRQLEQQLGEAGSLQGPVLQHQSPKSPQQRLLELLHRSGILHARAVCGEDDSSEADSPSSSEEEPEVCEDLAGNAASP
Retinoic acid receptor RXR-alpha (Homo sapiens), sequence (P19793 whole entry, looked up, the tested form may be a part): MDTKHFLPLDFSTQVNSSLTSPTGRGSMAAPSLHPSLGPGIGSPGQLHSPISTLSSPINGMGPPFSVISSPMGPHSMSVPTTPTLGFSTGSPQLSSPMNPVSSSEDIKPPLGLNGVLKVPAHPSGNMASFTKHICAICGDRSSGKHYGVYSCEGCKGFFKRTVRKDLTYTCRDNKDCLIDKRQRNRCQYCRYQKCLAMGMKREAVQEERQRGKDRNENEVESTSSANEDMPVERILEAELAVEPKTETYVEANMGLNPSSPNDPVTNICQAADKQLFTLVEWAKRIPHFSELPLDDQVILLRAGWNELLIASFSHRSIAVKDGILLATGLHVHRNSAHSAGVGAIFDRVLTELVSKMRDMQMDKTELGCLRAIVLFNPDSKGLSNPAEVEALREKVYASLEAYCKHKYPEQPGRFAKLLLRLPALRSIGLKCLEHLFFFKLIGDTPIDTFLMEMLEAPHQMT

OCCN(CCO)CCO
inactive: [1] | [2] | [3] | [4] | [5] | [6] | [7] | [8] | [9] | [10] | [11] | [12] | [13]

CC(C)(C)c1ccccc1O
inactive: [1] | [14] | [16] | [5] | [6] | [7] | [8] | [9] | [10] | [17] | [12] | [13]
active: [15] 15.4 µM | [4] 10.6 µM

OCCCCO
inactive: [1] | [18] | [2] | [16] | [5] | [6] | [8] | [9] | [10] | [12] | [13]

Cc1ccccc1OP(=O)(Oc1ccccc1)Oc1ccccc1
inactive: [3] | [17]
active: [1] 20 µM | [14] 3.74 µM | [5] 20 µM | [6] 6.89 µM | [8] 20 µM | [9] 30.4 µM | [10] 20 µM | [12] 35.8 µM | [13] 6.66 µM

O=[N+]([O-])c1cccc2ccccc12
active: [15] 30.4 µM | [4] 100 µM
inactive: [1] | [14] | [19] | [5] | [6] | [8] | [9] | [10] | [12] | [13]

O=C(CCl)NCO
inactive: [1] | [15] | [18] | [2] | [16] | [19] | [5] | [6] | [8] | [9] | [10] | [11] | [17] | [12] | [13]

Cc1cccc(OP(=O)(Oc2cccc(C)c2)Oc2cccc(C)c2)c1
active: [1] 8.53 µM | [14] 13.9 µM | [15] 0.521 µM | [6] 0.78 µM
inactive: [5] | [7] | [8] | [9] | [10] | [11] | [17] | [12] | [13]

CCOC(=O)C(SP(=S)(OC)OC)c1ccccc1 (stereo not given)
inactive: [16] | [5] | [6] | [10] | [11] | [17] | [13]
active: [1] 14.9 µM | [14] 70.8 µM | [15] 3.52 µM | [4] 32.2 µM | [7] 3.97 µM | [8] 3.97 µM | [9] 31.8 µM | [12] 32.6 µM

O=C(O)COc1cc(Cl)c(Cl)cc1Cl
active: [14] 32.6 µM
inactive: [1] | [15] | [4] | [19] | [5] | [6] | [7] | [8] | [9] | [10] | [12] | [13]

O=C(CCl)Nc1ccccc1
inactive: [15]
active: [14] 2.7 µM

CCOC(=O)CC(=O)CCl
active: [1] 20 µM | [14] 22 µM | [19] 100 µM | [5] 20 µM | [6] 20 µM | [9] 28.1 µM | [10] 3.97 µM
inactive: [2] | [16] | [4] | [7] | [8] | [17] | [12] | [13]

O=C(Cc1ccccc1)OCCc1ccccc1
inactive: [1] | [14] | [18] | [16] | [4] | [5] | [6] | [8] | [9] | [10] | [17] | [12] | [13]

Clc1cccc(Cl)c1
inactive: [1] | [16] | [4] | [19] | [5] | [6] | [8] | [9] | [10] | [11] | [17] | [12] | [13]
